Reference: ChEMBL document CHEMBL2218924, “A broad activity screen in support of a chemogenomic map for kinase signalling research and drug discovery” (Biochem J, 2013)

Columns and labels:
[1] = target: Death-associated protein kinase 1 (Homo sapiens) (UniProt P53355); conditions: at 10 µM
[2] = target: Death-associated protein kinase 2 (Homo sapiens) (UniProt Q9UIK4); conditions: at 1 µM
[3] = target: Death-associated protein kinase 2 (Homo sapiens) (UniProt Q9UIK4); conditions: at 10 µM
[4] = target: T1, Serine/threonine-protein kinase DCLK2 (Homo sapiens) (UniProt Q8N568); conditions: at 1 µM
T1 sequence (whole entry): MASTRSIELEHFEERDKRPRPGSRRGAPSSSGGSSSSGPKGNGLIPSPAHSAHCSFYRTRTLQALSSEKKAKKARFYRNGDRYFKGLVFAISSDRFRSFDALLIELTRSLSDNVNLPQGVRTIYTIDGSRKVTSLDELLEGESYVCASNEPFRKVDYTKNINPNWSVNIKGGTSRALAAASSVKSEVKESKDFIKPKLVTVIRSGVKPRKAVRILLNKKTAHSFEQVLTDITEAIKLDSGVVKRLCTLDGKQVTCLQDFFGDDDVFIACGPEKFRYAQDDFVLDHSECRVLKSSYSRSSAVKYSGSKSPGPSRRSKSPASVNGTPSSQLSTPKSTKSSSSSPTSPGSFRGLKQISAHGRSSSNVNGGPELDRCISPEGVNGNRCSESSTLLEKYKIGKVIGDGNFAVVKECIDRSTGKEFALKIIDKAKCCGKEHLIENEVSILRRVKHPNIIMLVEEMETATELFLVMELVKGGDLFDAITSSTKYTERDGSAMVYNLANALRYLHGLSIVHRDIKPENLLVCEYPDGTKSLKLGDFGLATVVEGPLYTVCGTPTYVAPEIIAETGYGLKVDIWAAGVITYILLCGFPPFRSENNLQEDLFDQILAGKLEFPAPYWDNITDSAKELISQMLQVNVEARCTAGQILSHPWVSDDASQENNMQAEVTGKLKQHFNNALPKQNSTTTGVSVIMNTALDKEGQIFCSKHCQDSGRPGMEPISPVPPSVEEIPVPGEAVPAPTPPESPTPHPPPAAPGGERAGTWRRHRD

[5] = target: T1, Serine/threonine-protein kinase DCLK2 (Homo sapiens); conditions: at 10 µM
[6] = target: T2, Discoidin domain-containing receptor 2 (Homo sapiens) (UniProt Q16832); conditions: at 1 µM
T2 sequence (whole entry): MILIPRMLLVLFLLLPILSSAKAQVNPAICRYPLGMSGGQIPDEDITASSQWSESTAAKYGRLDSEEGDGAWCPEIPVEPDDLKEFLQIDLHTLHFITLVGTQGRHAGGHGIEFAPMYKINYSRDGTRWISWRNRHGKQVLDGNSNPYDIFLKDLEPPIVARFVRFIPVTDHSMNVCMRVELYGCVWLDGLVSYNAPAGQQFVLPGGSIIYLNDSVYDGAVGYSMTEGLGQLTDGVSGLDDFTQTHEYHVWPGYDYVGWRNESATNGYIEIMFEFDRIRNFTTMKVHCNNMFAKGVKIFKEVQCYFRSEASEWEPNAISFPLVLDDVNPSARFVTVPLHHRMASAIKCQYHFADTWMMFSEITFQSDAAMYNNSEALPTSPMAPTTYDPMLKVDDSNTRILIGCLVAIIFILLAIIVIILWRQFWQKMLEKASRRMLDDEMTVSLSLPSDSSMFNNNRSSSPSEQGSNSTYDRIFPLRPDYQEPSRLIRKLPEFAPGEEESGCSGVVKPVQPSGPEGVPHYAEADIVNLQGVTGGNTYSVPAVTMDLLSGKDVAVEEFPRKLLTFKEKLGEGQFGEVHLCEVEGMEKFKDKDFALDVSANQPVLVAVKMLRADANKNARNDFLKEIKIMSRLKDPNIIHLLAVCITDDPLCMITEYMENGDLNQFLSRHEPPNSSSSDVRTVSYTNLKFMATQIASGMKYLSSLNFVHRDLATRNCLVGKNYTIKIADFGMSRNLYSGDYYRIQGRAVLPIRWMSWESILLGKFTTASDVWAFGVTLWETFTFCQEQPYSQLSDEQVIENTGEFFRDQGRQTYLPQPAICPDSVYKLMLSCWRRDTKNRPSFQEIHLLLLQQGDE

[7] = target: T2, Discoidin domain-containing receptor 2 (Homo sapiens); conditions: at 10 µM
[8] = target: T3, Myotonin-protein kinase (Homo sapiens) (UniProt Q09013); conditions: at 1 µM
T3 sequence (whole entry): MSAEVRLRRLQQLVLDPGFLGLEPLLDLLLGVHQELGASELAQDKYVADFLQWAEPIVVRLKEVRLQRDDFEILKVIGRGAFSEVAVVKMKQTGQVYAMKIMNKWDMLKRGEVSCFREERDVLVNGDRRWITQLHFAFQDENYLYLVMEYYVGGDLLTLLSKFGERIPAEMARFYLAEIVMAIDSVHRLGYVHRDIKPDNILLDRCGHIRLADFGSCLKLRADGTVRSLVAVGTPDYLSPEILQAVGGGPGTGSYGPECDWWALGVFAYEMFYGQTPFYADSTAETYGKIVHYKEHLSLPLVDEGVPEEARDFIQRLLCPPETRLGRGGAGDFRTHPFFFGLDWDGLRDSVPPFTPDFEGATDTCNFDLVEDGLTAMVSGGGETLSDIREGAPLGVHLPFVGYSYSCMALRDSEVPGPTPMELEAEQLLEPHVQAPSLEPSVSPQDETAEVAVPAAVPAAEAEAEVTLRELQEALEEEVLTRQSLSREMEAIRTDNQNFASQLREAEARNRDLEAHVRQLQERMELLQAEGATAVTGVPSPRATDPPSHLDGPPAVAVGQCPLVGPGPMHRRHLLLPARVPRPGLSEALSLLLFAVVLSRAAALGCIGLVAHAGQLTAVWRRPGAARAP

[9] = target: T3, Myotonin-protein kinase (Homo sapiens); conditions: at 10 µM
[10] = target: T4, Serine/threonine-protein kinase 17A (Homo sapiens) (UniProt Q9UEE5); conditions: at 1 µM
T4 sequence (whole entry): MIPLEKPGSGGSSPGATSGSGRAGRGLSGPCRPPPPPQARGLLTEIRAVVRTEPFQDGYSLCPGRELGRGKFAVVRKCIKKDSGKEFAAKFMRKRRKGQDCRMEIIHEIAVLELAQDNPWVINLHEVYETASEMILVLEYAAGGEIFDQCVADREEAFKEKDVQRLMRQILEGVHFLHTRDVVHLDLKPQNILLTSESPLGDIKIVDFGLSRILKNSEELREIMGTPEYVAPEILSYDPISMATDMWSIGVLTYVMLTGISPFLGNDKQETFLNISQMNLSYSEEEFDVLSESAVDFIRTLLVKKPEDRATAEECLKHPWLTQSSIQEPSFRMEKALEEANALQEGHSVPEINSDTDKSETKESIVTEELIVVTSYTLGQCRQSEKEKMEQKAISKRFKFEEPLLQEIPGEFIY

[11] = target: T4, Serine/threonine-protein kinase 17A (Homo sapiens); conditions: at 10 µM
[12] = target: T5, Dual specificity tyrosine-phosphorylation-regulated kinase 2 (Homo sapiens) (UniProt Q92630); conditions: at 1 µM
T5 sequence (whole entry): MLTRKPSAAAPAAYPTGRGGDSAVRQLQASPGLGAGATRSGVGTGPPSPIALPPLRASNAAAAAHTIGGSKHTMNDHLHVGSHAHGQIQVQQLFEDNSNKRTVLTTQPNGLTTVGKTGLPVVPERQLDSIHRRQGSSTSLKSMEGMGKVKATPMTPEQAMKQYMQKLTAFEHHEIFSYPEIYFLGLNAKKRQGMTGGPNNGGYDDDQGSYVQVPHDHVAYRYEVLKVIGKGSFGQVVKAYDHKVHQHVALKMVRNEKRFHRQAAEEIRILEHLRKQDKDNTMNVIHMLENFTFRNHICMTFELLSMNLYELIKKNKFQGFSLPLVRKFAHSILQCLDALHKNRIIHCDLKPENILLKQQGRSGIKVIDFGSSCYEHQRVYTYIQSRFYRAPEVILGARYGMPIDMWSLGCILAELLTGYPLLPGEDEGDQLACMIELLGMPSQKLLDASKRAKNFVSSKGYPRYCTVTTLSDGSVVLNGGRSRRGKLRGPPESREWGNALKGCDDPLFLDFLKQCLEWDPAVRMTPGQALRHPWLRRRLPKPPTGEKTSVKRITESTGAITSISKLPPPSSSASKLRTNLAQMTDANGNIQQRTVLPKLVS

[13] = target: T5, Dual specificity tyrosine-phosphorylation-regulated kinase 2 (Homo sapiens); conditions: at 10 µM
[14] = target: T6, Ephrin type-A receptor 1 (Homo sapiens) (UniProt P21709); conditions: at 1 µM
T6 sequence (whole entry): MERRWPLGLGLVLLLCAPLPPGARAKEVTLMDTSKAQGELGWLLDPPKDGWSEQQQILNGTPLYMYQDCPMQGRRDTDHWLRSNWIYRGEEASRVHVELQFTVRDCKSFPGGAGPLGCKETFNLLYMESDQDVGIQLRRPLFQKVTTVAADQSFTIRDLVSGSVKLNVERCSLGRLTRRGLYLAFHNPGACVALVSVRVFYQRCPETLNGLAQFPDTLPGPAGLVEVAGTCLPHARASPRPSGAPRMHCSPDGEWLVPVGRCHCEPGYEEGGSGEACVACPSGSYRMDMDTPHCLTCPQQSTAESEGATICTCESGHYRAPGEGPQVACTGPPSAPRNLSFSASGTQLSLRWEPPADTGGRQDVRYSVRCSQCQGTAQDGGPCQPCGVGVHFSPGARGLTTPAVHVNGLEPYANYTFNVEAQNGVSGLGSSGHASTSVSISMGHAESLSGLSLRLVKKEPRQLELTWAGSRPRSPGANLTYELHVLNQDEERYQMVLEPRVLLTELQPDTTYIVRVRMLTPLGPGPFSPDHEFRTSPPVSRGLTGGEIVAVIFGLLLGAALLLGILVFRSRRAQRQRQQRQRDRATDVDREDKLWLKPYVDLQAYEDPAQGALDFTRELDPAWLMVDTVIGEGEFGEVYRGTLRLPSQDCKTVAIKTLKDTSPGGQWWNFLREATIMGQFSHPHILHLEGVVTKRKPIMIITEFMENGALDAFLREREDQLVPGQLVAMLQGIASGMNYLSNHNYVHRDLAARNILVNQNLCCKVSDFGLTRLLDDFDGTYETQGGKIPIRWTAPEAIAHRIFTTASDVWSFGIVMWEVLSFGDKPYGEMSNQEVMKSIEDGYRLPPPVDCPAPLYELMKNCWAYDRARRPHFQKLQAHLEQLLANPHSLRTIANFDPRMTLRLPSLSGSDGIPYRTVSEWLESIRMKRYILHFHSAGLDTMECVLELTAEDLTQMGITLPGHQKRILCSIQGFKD

[15] = target: T6, Ephrin type-A receptor 1 (Homo sapiens); conditions: at 10 µM
[16] = target: Ephrin type-A receptor 2 (Homo sapiens) (UniProt P29317); conditions: at 1 µM
Ephrin type-A receptor 2 (Homo sapiens), sequence (P29317 whole entry): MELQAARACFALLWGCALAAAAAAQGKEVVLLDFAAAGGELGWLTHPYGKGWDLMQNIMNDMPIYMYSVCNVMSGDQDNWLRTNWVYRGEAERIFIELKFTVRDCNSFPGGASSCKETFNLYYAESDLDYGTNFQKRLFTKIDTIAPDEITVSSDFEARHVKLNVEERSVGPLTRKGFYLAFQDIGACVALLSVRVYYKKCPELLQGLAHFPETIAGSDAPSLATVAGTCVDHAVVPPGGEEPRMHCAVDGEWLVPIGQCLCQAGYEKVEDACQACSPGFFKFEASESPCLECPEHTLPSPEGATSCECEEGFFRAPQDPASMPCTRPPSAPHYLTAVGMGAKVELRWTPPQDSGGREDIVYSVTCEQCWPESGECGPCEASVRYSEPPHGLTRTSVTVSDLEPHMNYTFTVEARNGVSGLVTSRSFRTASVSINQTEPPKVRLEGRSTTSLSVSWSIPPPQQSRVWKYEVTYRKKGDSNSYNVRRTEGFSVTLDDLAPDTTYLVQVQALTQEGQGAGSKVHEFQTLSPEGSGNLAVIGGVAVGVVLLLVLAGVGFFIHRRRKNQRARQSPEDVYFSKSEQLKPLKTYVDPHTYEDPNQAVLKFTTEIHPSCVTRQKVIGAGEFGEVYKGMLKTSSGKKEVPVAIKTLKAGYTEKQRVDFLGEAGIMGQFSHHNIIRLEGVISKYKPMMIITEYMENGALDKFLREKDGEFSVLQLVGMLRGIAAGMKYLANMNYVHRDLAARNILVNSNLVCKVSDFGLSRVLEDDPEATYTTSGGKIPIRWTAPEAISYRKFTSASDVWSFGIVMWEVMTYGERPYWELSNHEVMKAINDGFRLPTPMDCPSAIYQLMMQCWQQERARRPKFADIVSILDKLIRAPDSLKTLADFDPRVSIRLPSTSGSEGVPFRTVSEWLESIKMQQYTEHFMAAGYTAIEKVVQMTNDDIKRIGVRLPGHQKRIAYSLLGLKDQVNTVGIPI

[17] = target: Ephrin type-A receptor 2 (Homo sapiens) (UniProt P29317); conditions: at 10 µM
[18] = target: T7, Ephrin type-A receptor 3 (Homo sapiens) (UniProt P29320); conditions: at 1 µM
T7 sequence (whole entry): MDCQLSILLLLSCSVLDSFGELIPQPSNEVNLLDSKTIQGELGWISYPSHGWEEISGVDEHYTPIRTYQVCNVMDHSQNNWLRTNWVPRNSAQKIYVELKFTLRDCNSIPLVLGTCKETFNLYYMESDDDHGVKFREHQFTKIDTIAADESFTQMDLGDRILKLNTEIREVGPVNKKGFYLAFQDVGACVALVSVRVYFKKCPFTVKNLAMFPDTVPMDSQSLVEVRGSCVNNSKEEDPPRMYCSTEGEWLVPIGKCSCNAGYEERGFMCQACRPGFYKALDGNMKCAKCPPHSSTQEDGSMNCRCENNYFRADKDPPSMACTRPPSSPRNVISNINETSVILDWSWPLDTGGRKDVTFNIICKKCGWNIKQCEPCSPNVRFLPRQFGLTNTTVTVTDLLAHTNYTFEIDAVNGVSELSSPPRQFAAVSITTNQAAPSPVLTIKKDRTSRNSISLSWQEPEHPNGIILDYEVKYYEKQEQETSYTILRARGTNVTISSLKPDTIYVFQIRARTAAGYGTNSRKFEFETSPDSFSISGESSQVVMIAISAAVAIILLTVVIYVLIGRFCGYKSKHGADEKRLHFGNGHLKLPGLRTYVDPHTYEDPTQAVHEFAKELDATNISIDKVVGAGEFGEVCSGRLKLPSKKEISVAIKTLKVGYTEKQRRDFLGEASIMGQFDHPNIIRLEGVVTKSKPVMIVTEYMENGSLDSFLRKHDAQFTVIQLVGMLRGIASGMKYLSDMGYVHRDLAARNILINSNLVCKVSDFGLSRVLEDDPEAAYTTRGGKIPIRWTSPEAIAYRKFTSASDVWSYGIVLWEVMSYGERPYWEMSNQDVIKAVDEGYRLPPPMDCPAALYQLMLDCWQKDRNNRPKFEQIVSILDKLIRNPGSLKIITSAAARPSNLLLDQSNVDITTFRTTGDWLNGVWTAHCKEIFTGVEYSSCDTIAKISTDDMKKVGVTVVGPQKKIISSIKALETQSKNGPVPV

[19] = target: Epidermal growth factor receptor (Homo sapiens) (UniProt P00533); conditions: at 1 µM
Epidermal growth factor receptor (Homo sapiens), sequence (P00533 whole entry): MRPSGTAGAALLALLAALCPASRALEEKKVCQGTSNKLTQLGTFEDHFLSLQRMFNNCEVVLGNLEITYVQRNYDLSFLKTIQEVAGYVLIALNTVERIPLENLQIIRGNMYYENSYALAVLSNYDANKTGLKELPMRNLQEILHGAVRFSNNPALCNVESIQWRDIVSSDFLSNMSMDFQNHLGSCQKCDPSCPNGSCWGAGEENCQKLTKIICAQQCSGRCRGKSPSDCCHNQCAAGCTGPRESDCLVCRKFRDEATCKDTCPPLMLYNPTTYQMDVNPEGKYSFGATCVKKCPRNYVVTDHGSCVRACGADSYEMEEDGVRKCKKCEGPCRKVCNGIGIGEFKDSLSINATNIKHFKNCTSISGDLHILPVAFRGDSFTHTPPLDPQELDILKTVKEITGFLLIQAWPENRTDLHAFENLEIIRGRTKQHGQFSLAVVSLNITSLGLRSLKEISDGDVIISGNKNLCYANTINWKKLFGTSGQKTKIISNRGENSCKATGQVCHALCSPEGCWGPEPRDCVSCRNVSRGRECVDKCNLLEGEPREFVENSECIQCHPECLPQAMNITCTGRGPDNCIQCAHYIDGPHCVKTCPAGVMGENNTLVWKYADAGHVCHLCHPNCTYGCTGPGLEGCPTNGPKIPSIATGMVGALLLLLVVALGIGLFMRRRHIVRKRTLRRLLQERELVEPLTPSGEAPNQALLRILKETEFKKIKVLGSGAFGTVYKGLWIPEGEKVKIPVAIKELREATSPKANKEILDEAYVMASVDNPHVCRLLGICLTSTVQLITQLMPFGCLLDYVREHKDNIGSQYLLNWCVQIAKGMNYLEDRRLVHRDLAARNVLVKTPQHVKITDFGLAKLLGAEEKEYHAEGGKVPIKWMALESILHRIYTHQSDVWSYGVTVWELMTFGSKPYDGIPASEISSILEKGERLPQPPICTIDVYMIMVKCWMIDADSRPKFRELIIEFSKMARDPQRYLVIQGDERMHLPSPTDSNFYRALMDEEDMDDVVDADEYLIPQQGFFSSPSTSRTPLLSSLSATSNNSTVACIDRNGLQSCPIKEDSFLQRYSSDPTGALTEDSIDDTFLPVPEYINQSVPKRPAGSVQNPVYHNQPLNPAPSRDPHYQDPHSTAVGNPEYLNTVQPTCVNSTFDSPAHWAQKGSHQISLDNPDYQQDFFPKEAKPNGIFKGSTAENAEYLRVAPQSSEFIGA

[20] = target: Epidermal growth factor receptor (Homo sapiens) (UniProt P00533); conditions: at 10 µM

Death-associated protein kinase 1 (Homo sapiens), sequence (P53355 whole entry, looked up): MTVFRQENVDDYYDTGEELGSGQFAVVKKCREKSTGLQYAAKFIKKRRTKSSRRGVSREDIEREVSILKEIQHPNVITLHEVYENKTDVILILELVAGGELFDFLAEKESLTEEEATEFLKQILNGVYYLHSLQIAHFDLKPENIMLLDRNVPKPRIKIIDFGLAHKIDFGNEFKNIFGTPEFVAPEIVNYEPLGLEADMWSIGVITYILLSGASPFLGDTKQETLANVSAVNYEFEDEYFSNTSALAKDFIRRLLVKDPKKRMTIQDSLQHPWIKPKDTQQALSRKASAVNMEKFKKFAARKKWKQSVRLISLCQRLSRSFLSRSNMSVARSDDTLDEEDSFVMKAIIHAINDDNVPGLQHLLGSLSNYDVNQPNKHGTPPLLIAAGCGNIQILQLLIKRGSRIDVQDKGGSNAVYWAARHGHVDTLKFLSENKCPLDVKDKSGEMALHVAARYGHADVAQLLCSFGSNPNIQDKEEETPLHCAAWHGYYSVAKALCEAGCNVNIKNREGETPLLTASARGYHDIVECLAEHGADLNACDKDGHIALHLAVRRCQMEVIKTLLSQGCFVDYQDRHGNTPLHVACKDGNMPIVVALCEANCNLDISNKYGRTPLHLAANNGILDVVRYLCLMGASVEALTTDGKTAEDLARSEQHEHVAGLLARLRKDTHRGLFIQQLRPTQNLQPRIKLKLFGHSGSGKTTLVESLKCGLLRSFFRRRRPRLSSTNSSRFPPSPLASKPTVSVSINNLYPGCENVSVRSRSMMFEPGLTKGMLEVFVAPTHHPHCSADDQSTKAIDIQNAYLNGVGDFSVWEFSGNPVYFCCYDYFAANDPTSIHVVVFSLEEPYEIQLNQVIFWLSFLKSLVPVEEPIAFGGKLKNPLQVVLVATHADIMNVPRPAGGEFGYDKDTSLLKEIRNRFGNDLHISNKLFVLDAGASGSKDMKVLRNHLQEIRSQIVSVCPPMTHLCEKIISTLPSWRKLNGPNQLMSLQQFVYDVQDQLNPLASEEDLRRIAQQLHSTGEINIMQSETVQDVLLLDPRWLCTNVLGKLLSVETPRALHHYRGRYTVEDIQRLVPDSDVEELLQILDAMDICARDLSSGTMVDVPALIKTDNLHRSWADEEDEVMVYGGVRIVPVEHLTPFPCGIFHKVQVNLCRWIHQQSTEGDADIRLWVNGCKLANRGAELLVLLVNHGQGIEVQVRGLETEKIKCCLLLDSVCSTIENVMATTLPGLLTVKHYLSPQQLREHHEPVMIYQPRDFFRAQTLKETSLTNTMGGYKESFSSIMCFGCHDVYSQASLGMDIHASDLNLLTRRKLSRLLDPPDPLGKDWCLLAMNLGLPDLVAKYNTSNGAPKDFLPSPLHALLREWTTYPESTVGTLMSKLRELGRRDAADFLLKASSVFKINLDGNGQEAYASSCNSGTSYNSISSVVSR
Death-associated protein kinase 2 (Homo sapiens), sequence (Q9UIK4 whole entry, looked up): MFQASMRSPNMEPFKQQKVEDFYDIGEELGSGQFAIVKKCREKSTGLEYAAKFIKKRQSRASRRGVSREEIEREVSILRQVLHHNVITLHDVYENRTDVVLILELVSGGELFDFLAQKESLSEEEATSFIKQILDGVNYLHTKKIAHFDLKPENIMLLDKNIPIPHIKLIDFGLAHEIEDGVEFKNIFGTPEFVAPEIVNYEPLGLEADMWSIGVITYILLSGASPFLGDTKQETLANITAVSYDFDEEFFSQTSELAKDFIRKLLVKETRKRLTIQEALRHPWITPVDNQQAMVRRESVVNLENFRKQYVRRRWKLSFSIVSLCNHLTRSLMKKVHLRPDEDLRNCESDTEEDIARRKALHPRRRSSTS

| SMILES | residual activity [1] [%] | residual activity [2] [%] | residual activity [3] [%] | residual activity [4] [%] | residual activity [5] [%] | residual activity [6] [%] | residual activity [7] [%] | residual activity [8] [%] | residual activity [9] [%] | residual activity [10] [%] | residual activity [11] [%] | residual activity [12] [%] | residual activity [13] [%] | residual activity [14] [%] | residual activity [15] [%] | residual activity [16] [%] | residual activity [17] [%] | residual activity [18] [%] | residual activity [19] [%] | residual activity [20] [%] |
| --- | --- | --- | --- | --- | --- | --- | --- | --- | --- | --- | --- | --- | --- | --- | --- | --- | --- | --- | --- | --- |
| Oc1ccc(Nc2nc(-c3ccc(Cl)cc3)cs2)cc1 | 107 | 101 | 107 | 123 | 179 | 97 | 104 | 100 | 98 | 119 | 96 | 104 | 93 | 95 | 63 | 88 | 113 | 107 | – | – |
| O=C(Nc1cccc(Nc2cc(Nc3cccc(C(F)(F)F)c3)ncn2)c1)C1CC1 | 100 | 91 | 91 | 92 | 109 | 81 | 94 | 100 | 106 | 81 | 50 | 97 | 99 | 82 | 90 | 108 | 98 | 115 | -2 | -3 |
| Oc1n[nH]c2nnc(-c3c(-c4ccccc4)nn4ccccc34)cc12 | 39 | 62 | 43 | 85 | 92 | 92 | 95 | 69 | 83 | 78 | 34 | 99 | 95 | 93 | 79 | 92 | 109 | 94 | – | – |
